Laboratory results reported in PubChem BioAssay (EPA / NIEHS).
Several values for one entry are separate records, joined by “and”; a condition that tells them apart may be missing. Equal entries are not always repeated. Results filed as inconclusive are left out. Activity calls are given as the source filed them. How the source made its calls, unless noted: active means hit-call score of the fitted dose curve at least 0.9, where 1 is the maximum; inconclusive means response in the unintended direction; inactive means score below 0.9.

Columns and labels:
[1] = BSK_4H_Eotaxin3: BioMAP Diversity Plus: 4H Assay for Eotaxin 3 Biomarker Activity (AID 2283000; active means hit-call score of the fitted dose curve at least 0.9, where 1 is the maximum; inactive means score below 0.9); conditions: primary human endothelial cells (HUVEC); actives raise or lower the signal
In short: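 ELISA quantitation of CCL26 (Eotaxin-3) protein from chemically dosed human vascular endothelial cells at 24 h; increases and decreases both scored relative to DMSO-treated baseline.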

[2] = read-out: Intercellular Adhesion Molecule 1 (ICAM1), ICAM1 (gene 3383); experiment: BSK_3C_ICAM1: BioMAP Diversity Plus: 3C Assay for Intercellular Adhesion Molecule 1 (ICAM1) Biomarker Activity (AID 2283003; active means hit-call score of the fitted dose curve at least 0.9, where 1 is the maximum; inactive means score below 0.9); conditions: primary human endothelial cells (HUVEC); actives raise or lower the signal
In short: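 Chemicals are dosed onto primary human umbilical vein endothelium (3C system). After 24 h, ICAM-1 is measured by ELISA, and responses are fitted bidirectionally relative to DMSO.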

[3] = BSK_3C_Proliferation: Cell Proliferation Assessment in the BioMAP Diversity Plus: 3C Assay (AID 2283006; active means hit-call score of the fitted dose curve at least 0.9, where 1 is the maximum; inactive means score below 0.9;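 on AC50: potency may reflect either rise or fall in cell number versus DMSO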); conditions: primary human endothelial cells (HUVEC)
In short: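 Cells (human umbilical vein endothelial, sub-confluent) receive test chemical; after 48 h they are fixed in 10% trichloroacetic acid, stained with 0.1% SRB and read at 560 nm. Activity is referenced to DMSO, fitting increases and decreases.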

[4] = biological target: Peroxisome proliferator-activated receptor gamma (Homo sapiens) (UniProt P37231); experiment: ATG_PPARg_TRANS: Attagene TRANS-FACTORIAL HepG2 Assay for human Peroxisome Proliferator-activated Receptor-gamma (PPARg) (AID 2283007)
In short: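 After 24 h of chemical exposure, transfected HepG2 cells carrying PPARγ-Gal4 chimera reporter constructs are lysed for RNA. Reporter transcripts are measured by RT-PCR and capillary electrophoresis with fluorescent labelling, and gain of signal is fitted versus DMSO.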

[5] = biological target: Nuclear receptor subfamily 1 group I member 2 (Homo sapiens) (UniProt O75469); experiment: ATG_PXR_TRANS: Attagene TRANS-FACTORIAL HepG2 Assay for human Pregnane X Receptor (PXR) (AID 2283008)
In short: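 HepG2 transfected (FuGene 6) with GAL4-UAS reporter units + PXR-Gal4 chimera; dosed 24 h. Total RNA → oligo(dT) RT → PCR → 6-FAM primer extension → HpaI cut → CE. Gain-of-signal vs DMSO.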

[6] = biological target: human Retinoic Acid Receptor gamma (RARg), RARG (gene 5916) (UniProt P13631); experiment: ATG_RARg_TRANS: Attagene TRANS-FACTORIAL HepG2 Assay for human Retinoic Acid Receptor gamma (RARg) (AID 2283009)
Sequence of human Retinoic Acid Receptor gamma (RARg), RARG (gene 5916) (P13631 whole entry, looked up, the tested form may be a part): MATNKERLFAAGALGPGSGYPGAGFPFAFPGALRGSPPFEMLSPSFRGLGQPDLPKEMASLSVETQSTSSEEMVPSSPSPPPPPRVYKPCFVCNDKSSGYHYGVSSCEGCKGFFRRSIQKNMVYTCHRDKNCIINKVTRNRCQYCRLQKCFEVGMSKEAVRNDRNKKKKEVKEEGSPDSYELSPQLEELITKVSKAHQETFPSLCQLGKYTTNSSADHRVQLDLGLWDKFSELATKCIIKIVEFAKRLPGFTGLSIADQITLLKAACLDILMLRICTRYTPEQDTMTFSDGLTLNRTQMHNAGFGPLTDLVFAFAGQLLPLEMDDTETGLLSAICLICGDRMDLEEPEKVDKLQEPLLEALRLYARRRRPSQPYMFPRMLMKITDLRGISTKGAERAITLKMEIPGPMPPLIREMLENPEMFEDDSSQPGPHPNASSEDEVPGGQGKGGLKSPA
In short: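 TRANS format measured activity of exogenous NR-GAL4 fusion (RARg) in transfected HepG2 liver cells after 24 h dosing. Induced reporter RNA was detected by RT-PCR/capillary electrophoresis fluorescence, analysed in the positive direction against DMSO.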

[7] = biological target: human RAR-related Orphan Receptor beta (RORb), RORB (gene 6096) (UniProt Q92753); experiment: ATG_RORb_TRANS: Attagene TRANS-FACTORIAL HepG2 Assay for human RAR-related Orphan Receptor beta (RORb) (AID 2283010)
Sequence of human RAR-related Orphan Receptor beta (RORb), RORB (gene 6096) (Q92753 whole entry, looked up, the tested form may be a part): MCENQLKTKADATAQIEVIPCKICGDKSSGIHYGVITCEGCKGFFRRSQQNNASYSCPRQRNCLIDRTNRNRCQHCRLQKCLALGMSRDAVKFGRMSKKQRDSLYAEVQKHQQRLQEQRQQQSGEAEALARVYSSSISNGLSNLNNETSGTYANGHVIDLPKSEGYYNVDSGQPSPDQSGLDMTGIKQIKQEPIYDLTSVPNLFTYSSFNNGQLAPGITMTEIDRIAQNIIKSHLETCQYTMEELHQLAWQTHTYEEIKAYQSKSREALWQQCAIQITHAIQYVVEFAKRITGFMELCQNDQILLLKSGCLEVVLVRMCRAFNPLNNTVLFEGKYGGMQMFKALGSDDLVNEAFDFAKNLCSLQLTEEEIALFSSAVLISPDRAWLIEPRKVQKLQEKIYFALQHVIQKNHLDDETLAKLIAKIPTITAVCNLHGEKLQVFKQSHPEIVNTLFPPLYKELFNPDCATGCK
In short: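 Transfect HepG2 with multiple GAL4-UAS reporter transcription units; dose chemicals for 24 h; isolate RNA, reverse-transcribe and PCR-amplify reporter sequences; label, digest and resolve fragments by capillary electrophoresis; fit increases relative to DMSO.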

[8] = biological target: Retinoic acid receptor RXR-alpha (Homo sapiens) (UniProt P19793); experiment: ATG_RXRa_TRANS: Attagene TRANS-FACTORIAL HepG2 Assay for human Retinoid X Receptor alpha (RXRa) (AID 2283012)
Sequence of Retinoic acid receptor RXR-alpha (Homo sapiens) (P19793 whole entry, looked up, the tested form may be a part): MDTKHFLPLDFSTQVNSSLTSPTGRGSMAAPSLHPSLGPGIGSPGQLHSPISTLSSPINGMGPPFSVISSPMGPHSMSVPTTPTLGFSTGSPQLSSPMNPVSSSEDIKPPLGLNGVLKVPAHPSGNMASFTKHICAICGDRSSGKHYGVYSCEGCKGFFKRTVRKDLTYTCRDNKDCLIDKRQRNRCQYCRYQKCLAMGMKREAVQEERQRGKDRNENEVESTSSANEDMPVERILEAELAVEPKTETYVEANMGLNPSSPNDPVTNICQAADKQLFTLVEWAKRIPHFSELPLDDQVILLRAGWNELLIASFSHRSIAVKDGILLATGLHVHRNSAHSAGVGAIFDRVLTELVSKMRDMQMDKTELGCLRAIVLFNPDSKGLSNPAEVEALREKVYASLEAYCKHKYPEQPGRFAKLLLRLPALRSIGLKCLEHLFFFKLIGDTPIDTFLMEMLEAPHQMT
In short: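 Measures exogenous chimeric NR-GAL4 activity in transfected HepG2 liver cells after 24 h of dosing. Induced reporter mRNA was detected by RT-PCR with capillary electrophoresis, and gain of signal was analysed against DMSO.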

[9] = biological target: human Retinoid X Receptor beta (RXRb), RXRB (gene 6257) (UniProt P28702); experiment: ATG_RXRb_TRANS: Attagene TRANS-FACTORIAL HepG2 Assay for human Retinoid X Receptor beta (RXRb) (AID 2283013)
Sequence of human Retinoid X Receptor beta (RXRb), RXRB (gene 6257) (P28702 whole entry, looked up, the tested form may be a part): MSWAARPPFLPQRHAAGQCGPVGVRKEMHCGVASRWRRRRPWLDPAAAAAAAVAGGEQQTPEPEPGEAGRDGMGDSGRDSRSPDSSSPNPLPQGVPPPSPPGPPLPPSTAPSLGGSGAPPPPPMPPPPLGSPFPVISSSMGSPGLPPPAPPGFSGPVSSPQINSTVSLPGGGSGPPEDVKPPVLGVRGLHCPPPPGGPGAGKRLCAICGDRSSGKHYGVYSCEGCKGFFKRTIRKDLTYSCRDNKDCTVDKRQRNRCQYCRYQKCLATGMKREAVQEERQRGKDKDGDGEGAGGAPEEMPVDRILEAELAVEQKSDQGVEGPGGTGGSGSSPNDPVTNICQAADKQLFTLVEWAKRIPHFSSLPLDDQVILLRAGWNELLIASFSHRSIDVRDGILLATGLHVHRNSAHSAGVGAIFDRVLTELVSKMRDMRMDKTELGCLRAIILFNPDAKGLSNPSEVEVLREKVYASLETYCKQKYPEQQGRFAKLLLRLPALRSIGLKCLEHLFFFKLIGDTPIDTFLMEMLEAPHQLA
In short: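 Chimeric receptor-Gal4 activity was assessed in transiently transfected human HepG2 cells after 24 h exposure. Transcripts from GAL4-UAS reporters were quantified by fluorescent RT-PCR and capillary electrophoresis, with DMSO as negative control and baseline.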

[10] = read-out: E-selectin (Homo sapiens) (UniProt P16581); experiment: BSK_3C_Eselectin: BioMAP Diversity Plus: 3C Assay for Eselectin Biomarker Activity (AID 2283015; active means hit-call score of the fitted dose curve at least 0.9, where 1 is the maximum; inactive means score below 0.9); conditions: primary human endothelial cells (HUVEC); actives raise or lower the signal
In short: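 Endpoint derived by bidirectional fitting against DMSO vehicle; signal is ELISA-detected E-selectin from primary HUVEC at 24 h post-dosing, with parallel SRB staining (0.1% SRB, 560 nm) flagging cytotoxicity.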

[11] = read-out: Interleukin-1 alpha (IL1a), IL1A (gene 3552); experiment: BSK_BE3C_IL1a: BioMAP Diversity Plus: BE3C Assay for Interleukin-1 alpha (IL1a) Biomarker Activity (AID 2283016; active means hit-call score of the fitted dose curve at least 0.9, where 1 is the maximum; inactive means score below 0.9); conditions: primary human bronchial epithelial cells; actives raise or lower the signal
In short: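 Signal from IL-1a ELISA, taken 24 h after chemical dosing of human bronchial epithelial cells, is compared with DMSO as baseline using bidirectional curve fitting.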

[12] = read-out: Monocyte Chemoattractant Protein-1 (MCP1), CCL2 (gene 6347); experiment: BSK_3C_MCP1: BioMAP Diversity Plus: 3C Assay for Monocyte Chemoattractant Protein-1 (MCP1) Biomarker Activity (AID 2283017; active means hit-call score of the fitted dose curve at least 0.9, where 1 is the maximum; inactive means score below 0.9); conditions: primary human endothelial cells (HUVEC); actives raise or lower the signal
In short: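 Using human vascular primary endothelium, researchers measured MCP-1 by ELISA 24 h after treatment, with DMSO serving as negative control for bidirectional fitting.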

[13] = read-out: Monocyte Chemoattractant Protein-1 (MCP1), CCL2 (gene 6347); experiment: BSK_4H_MCP1: BioMAP Diversity Plus: 4H Assay for Monocyte Chemoattractant Protein-1 (MCP1) Biomarker Activity (AID 2283018; active means hit-call score of the fitted dose curve at least 0.9, where 1 is the maximum; inactive means score below 0.9); conditions: primary human endothelial cells (HUVEC); actives raise or lower the signal
In short: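 Endothelial cells from umbilical vein were treated with test chemical, then after 24 h MCP-1 levels were quantified by ELISA; endpoint values came from bidirectional fitting with DMSO as baseline of activity.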

[14] = read-out: Human Leukocyte Antigen - DR isotype (HLADR), HLA-DRA (gene 3122); experiment: BSK_3C_HLADR: BioMAP Diversity Plus: 3C Assay for Human Leukocyte Antigen - DR isotype (HLADR) Biomarker Activity (AID 2283019; active means hit-call score of the fitted dose curve at least 0.9, where 1 is the maximum; inactive means score below 0.9); conditions: primary human endothelial cells (HUVEC); actives raise or lower the signal
In short: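 Compound added to primary HUVEC cultures, 24 h incubation, then HLA-DR determined by ELISA; endpoint derived by bidirectional fitting relative to DMSO negative control.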

[15] = biological target: human Peroxisome Proliferator-activated Receptor alpha (PPARa), PPARA (gene 5465) (UniProt Q07869); experiment: ATG_PPARa_TRANS: Attagene TRANS-FACTORIAL HepG2 Assay for human Peroxisome Proliferator-activated Receptor alpha (PPARa) (AID 2283001);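 on AC50: potency for gain of reporter signal over DMSO so agonist or activator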
Sequence of human Peroxisome Proliferator-activated Receptor alpha (PPARa), PPARA (gene 5465) (Q07869 whole entry, looked up, the tested form may be a part): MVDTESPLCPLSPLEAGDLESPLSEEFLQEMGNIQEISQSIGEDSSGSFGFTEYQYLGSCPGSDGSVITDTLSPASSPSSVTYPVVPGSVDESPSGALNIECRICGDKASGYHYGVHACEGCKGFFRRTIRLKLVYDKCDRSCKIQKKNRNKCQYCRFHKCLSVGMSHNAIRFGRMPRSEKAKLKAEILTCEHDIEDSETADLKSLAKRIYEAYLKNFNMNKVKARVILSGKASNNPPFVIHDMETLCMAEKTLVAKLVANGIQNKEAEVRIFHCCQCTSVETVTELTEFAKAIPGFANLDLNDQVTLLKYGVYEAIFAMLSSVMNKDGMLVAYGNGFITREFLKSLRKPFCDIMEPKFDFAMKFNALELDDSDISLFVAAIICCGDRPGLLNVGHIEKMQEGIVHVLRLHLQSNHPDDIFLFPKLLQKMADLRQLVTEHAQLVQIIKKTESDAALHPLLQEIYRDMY
In short: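 Reporter transcripts quantified by RT-PCR plus capillary electrophoresis after 24 h treatment, fitted upward relative to DMSO. Cells: human HepG2 transiently carrying multiple GAL4-UAS reporter units driven by NR-Gal4 chimeras.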

[16] = biological target: human Peroxisome Proliferator-activated Receptor delta (PPARd), PPARD (gene 5467) (UniProt Q03181); experiment: ATG_PPARd_TRANS: Attagene TRANS-FACTORIAL HepG2 Assay for human Peroxisome Proliferator-activated Receptor delta (PPARd) (AID 2283002)
Sequence of human Peroxisome Proliferator-activated Receptor delta (PPARd), PPARD (gene 5467) (Q03181 whole entry, looked up, the tested form may be a part): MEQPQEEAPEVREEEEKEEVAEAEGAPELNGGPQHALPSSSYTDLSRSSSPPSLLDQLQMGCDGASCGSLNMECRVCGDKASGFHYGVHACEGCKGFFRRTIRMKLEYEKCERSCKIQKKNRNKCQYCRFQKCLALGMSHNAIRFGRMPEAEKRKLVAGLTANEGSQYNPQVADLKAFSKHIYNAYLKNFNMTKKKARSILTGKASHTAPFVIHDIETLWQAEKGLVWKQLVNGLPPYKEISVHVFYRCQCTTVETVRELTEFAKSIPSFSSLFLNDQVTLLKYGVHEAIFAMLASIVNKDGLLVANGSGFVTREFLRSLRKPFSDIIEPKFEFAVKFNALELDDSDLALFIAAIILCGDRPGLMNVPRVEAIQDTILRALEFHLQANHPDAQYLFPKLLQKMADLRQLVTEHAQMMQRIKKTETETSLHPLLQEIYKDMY
In short: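 Transient HepG2 transfection (multiple GAL4-UAS RTUs, chimeric receptor-Gal4); 24 h dosing; total RNA → oligo(dT) RT → PCR → 6-FAM primer extension → HpaI cut → CE. Positive direction vs DMSO.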

[17] = biological target: human Retinoic Acid Receptor beta (RARb), RARB (gene 5915) (UniProt P10826); experiment: ATG_RARb_TRANS: Attagene TRANS-FACTORIAL HepG2 Assay for human Retinoic Acid Receptor beta (AID 2283004)
Sequence of human Retinoic Acid Receptor beta (RARb), RARB (gene 5915) (P10826 whole entry, looked up, the tested form may be a part): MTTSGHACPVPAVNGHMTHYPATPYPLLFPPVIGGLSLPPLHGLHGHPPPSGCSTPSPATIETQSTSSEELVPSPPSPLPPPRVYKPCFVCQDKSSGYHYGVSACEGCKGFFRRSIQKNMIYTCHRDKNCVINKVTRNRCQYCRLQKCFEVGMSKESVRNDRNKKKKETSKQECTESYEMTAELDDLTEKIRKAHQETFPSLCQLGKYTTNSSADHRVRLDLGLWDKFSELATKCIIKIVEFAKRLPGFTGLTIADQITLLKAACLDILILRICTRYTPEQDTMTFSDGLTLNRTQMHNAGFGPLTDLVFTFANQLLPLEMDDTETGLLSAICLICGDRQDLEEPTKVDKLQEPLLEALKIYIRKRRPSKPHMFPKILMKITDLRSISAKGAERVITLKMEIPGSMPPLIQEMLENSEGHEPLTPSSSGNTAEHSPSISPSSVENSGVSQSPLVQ
In short: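 Fluorescent capillary-electrophoresis detection of GAL4-UAS reporter mRNA defines the endpoint, with induction over DMSO-treated wells scored as activity. Transiently transfected human hepatoma HepG2 cells expressing exogenous NR–Gal4 proteins are exposed to test chemicals for 24 h.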

[18] = biological target: Retinoic acid receptor alpha (Homo sapiens) (UniProt P10276); experiment: ATG_RARa_TRANS: Attagene TRANS-FACTORIAL HepG2 Assay for human Retinoic Acid Receptor alpha (RARa) (AID 2283005)
Sequence of Retinoic acid receptor alpha (Homo sapiens) (P10276 whole entry, looked up, the tested form may be a part): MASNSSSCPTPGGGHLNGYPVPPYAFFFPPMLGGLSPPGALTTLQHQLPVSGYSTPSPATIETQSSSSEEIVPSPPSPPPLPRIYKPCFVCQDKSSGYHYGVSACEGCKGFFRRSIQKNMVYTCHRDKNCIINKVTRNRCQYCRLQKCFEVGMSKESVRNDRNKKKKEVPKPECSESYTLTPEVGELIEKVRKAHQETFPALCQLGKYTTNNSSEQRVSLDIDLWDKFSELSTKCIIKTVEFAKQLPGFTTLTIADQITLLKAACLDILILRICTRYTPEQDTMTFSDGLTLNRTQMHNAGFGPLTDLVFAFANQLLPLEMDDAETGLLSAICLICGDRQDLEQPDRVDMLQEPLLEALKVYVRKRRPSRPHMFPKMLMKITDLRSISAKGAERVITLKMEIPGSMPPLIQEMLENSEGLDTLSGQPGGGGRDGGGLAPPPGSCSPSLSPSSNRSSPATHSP
In short: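 Reporter transcripts, measured by RT-PCR with fluorescent labeling and capillary electrophoresis after 24 h dosing, reflect activity of an exogenous human RARa–GAL4 fusion in transiently transfected HepG2. Fitted for increase relative to DMSO.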

[19] = biological target: human RAR-related Orphan Receptor gamma (RORg), RORC (gene 6097) (UniProt P51449); experiment: ATG_RORg_TRANS: Attagene TRANS-FACTORIAL HepG2 Assay for human RAR-related Orphan Receptor gamma (RORg) (AID 2283011)
Sequence of human RAR-related Orphan Receptor gamma (RORg), RORC (gene 6097) (P51449 whole entry, looked up, the tested form may be a part): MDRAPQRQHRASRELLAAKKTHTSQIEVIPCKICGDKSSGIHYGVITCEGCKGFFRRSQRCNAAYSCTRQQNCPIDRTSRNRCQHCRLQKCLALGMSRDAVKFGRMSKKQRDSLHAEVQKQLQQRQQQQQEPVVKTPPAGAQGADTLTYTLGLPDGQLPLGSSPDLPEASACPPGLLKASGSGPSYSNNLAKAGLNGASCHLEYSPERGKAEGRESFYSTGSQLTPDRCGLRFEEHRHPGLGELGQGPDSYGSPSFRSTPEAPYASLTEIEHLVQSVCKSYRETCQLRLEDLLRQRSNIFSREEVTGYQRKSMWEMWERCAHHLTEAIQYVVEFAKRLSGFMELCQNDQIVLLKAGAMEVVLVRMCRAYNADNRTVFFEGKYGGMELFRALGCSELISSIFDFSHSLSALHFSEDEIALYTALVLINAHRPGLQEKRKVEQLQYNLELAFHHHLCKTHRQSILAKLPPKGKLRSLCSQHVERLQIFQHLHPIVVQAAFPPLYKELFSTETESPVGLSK
In short: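 Chimeric RORg-Gal4 transactivation in transfected HepG2; 24 h exposure; RT-PCR/capillary electrophoresis readout of reporter mRNA, DMSO baseline.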

[20] = biological target: human Thyroid Receptor alpha (THRa1), THRA (gene 7067) (UniProt P10827); experiment: ATG_THRa1_TRANS: Attagene TRANS-FACTORIAL HepG2 Assay for human Thyroid Receptor alpha (THRa1) (AID 2283014)
Sequence of human Thyroid Receptor alpha (THRa1), THRA (gene 7067) (P10827 whole entry, looked up, the tested form may be a part): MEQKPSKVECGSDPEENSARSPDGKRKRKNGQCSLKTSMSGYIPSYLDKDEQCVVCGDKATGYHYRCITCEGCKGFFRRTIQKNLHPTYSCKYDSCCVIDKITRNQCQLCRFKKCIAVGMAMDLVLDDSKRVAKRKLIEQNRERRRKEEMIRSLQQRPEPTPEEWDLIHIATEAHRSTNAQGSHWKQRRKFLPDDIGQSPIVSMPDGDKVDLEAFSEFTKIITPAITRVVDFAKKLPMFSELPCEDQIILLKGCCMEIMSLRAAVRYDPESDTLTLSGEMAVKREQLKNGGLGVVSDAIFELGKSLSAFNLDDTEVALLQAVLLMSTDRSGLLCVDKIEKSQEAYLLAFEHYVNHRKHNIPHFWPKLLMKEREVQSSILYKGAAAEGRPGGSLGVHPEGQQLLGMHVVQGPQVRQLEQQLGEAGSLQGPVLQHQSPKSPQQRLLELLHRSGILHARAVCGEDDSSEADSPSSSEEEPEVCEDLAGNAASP
In short: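 Measured here is mRNA from a GAL4-UAS reporter in transfected HepG2 cells carrying a Gal4-fused receptor, 24 h post-dose. DMSO served as negative control and baseline.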

Measured: AC50

CCCCCCCCC(CO)CCCCCC (configuration not stated)
active: [1] 5.35 µM | [9] 21.9 µM | [12] 5.93 µM
not listed: [15] | [16] | [17] | [18] | [19] | [20]
inactive: all other assays above

Nc1ccc(Cl)c(N)c1
inactive: [15] | [16] | [17] | [18] | [4] | [5] | [6] | [7] | [8] | [9]

CCCC(C)C(=O)OCC (configuration not stated)
not listed: [5] | [9] | [12] | [15] | [16] | [18] | [20]
inactive: all other assays above

C=C[C@@]1(C)CC(=O)[C@]2(O)[C@@]3(C)[C@@H](O)CCC(C)(C)[C@@H]3[C@H](O)[C@H](OC(C)=O)[C@@]2(C)O1
inactive: [16] | [17] | [18] | [6] | [7]
active: [15] 3.28 µM | [4] 3.2 µM | [8] 26.9 µM | [9] 3.64 µM

Oc1ccccc1Cc1ccccc1O
active: [3] 7.87 µM and 20 µM | [4] 61.1 µM
inactive: [1] | [16] | [2] | [6] | [9] | [20] | [10] | [11] | [14]

CC(C)COC(=O)CC(C(=O)OCC(C)C)S(=O)(=O)O (configuration not stated)
active: [4] 66.8 µM | [5] 36.2 µM
inactive: [15] | [16] | [17] | [18] | [9]

CC(=O)OC1CCCCC1C(C)(C)C (configuration not stated)
active: [9] 58.9 µM
not listed: [1] | [2] | [3] | [10] | [11] | [12] | [13] | [14]
inactive: all other assays above

CC=C(C)C=CC=C(C)C
inactive: [2] | [6] | [19] | [9] | [20] | [11] | [12]
active: [1] 20 µM | [3] 22.1 µM | [4] 27.8 µM | [5] 6.05 µM | [10] 20 µM | [14] 20 µM

CC1(C)C(=O)N(CO)C(=O)N1CO
inactive: [15] | [16] | [17] | [18] | [5] | [6] | [7] | [19] | [8] | [20]

C=CC(=O)O[C@H]1C[C@@H]2CC[C@@]1(C)C2(C)C
inactive: [15] | [16] | [4] | [7] | [8] | [9]
active: [5] 26.6 µM

CCC1COC(=O)O1 (configuration not stated)
active: [9] 70.1 µM
inactive: [15] | [16] | [17] | [4] | [7] | [19] | [8]

COC(=O)C=Cc1ccccc1
inactive: [15] | [16] | [18] | [4] | [5] | [6] | [19] | [9]
